G9a inh = qHTS Assay for Inhibitors of Histone Lysine Methyltransferase G9a; Histone-lysine N-methyltransferase EHMT2 (Homo sapiens), Q96KQ7; G9a H3K9 monomethylation, AlphaScreen, 2 h; Potency, µM (highest dose often 102 µM), for inactives: top-dose activity, negative = inhibition, hits mostly inhibitors; actives 8.8% (n = 350,000); AID 504332, 2011; also: % is scaled to controls: 0 for no effect and ±100 for the full control effect; nearly all actives have a fitted effect of over 75% in size
Target sequence (Q96KQ7 913-1193 limits assumed): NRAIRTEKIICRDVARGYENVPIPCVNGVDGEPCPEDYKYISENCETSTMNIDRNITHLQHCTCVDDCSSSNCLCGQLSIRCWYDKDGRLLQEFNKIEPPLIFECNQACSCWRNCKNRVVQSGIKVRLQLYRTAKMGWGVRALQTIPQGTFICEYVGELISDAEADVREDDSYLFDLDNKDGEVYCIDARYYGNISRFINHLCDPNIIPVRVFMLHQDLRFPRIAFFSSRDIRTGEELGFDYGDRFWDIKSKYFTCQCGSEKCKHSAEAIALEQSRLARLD
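AlphaScreen detection with an anti-monomethyl H3K9 antibody quantified product after a 2 h room-temperature reaction containing 500 nM biotinylated H3K9 peptide, 20 µM SAM and 20 nM enzyme, which had been preincubated 15 min with compound.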
Sfp PPTase inh = qHTS Assay for Inhibitors of Bacillus subtilis Sfp phosphopantetheinyl transferase (PPTase); 4'-phosphopantetheinyl transferase ffp (Bacillus subtilis), Q9F4F7; Biochemical Sfp PPTase activity, qHTS; Potency, µM, for the others: largest response in the series, negative = inhibition, most hits filed as inhibitors; actives 3.5% (n = 310,000); AID 1490, 2009;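 also: the enzyme is Sfp with the accession as filed and its product quenches rhodamine fluorescence; 0% = enzyme reaction without inhibitor and -100% = no enzyme wells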
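Buffer: 50 mM Hepes-Na pH 7.6, 10 mM MgCl2, 0.01% Nonidet P-40, 0.01% BSA. Enzyme 15 nM, pre-exposed to compound 15 min; substrates then added and fluorescence change tracked over 30 min.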
BAZ2B block = qHTS Assay for Inhibitors of BAZ2B | AlphaScreen BAZ2B-H3K14Ac peptide displacement | Potency, µM (top dose mostly 114 µM), without a hit: top-dose activity change, negative = inhibition, usual class: inhibitors | actives 4.4% (n = 360,000) | AID 504333, 2011; also: % is scaled to controls: 0 for no effect and ±100 for the full control effect; nearly all actives have a fitted effect of over 60% in size
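BAZ2B 50 nM plus b-H3(5-23)K14Ac 50 nM, PBS pH 7.4/0.01% Tween-20, 30 min RT; compound added (max 110 uM), 30 min RT; streptavidin donor/Ni-chelate acceptor beads 10 ug/mL final, 20 min dark; AlphaScreen read.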
HP1b chromo inh = HTS for Inhibitors of HP1-beta Chromodomain Interactions with Methylated Histone Tails. actives 0.56% (n = 390,000). AlphaScreen HP1-beta / biotin-H3K9me3 peptide binding. AID 540317, 2011. Chromobox protein homolog 1 (Homo sapiens), P83916. Potency, µM (top dose mostly 114 µM), for the others: at the highest dose activity change, negative = inhibition, most hits filed as inhibitors; also: nearly all actives have a fitted effect of over 70% in size
Target sequence (P83916 whole entry, looked up): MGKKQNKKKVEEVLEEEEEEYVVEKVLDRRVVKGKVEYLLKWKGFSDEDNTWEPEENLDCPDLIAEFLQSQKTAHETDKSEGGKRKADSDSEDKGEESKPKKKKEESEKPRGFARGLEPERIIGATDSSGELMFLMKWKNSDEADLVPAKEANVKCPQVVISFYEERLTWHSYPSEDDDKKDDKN
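HP1-beta protein (50 nM final) preincubated 30 min at room temperature with biotinylated H3(1-18)K9me3 peptide (50 nM) in PBS pH 7.4, 0.01% Tween-20, then compound added for 30 min. AlphaScreen streptavidin donor/nickel chelate acceptor beads (10 ug/mL final), 30 min dark, luminescence read.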
JMJD2A Tudor = qHTS Assay for Inhibitors of JMJD2A-Tudor Domain; Lysine-specific demethylase 4A (Homo sapiens), O75164; AlphaScreen JMJD2A-Tudor / H3K4me3 peptide binding; actives 4.4% (n = 390,000); Potency, µM (series often up to 114 µM), for the others: at the highest dose activity change, negative = inhibition, actives largely listed as inhibitors; also: % is scaled to controls: 0 for no effect and ±100 for the full control effect; nearly all actives have a fitted effect of over 50% in size
* hit, by the source's call; ? = inconclusive; · = no result given; [ ] = dose if it differs, or a comment. An excerpt weighted towards active compounds, which were near 12% of everything screened. Calls follow the shape of the dose curve; as a rule, active = well fitted curve in the direction sought with a large enough effect; inconclusive = small, poorly fitted or top-dose-only effect, or another doubt; inactive = no such curve, though single readings can be large; an effect the other way counts as inactive or inconclusive. Potency is read from the fitted curve at half-maximal effect.

SMILES | G9a inh | Sfp PPTase inh | BAZ2B block | HP1b chromo inh | JMJD2A Tudor
Cn1c(SCc2ccccc2)nnc1C1CCCNC1 (stereo not drawn) | ? | 17% | ? | 13% | ?
CCN(Cc1ccccc1)S(=O)(=O)c1ccc(C(=O)N(CCCN(C)C)c2nc3ccc(F)cc3s2)cc1 | · | 89µM* | 28µM* | -2% | ?
Cc1cc(C)cc(NC(=O)C2CCN(C(=O)[C@@H]3Cc4ccccc4CN3)CC2)c1 | 50µM* | 3% | ? | 30% | 22µM*
COc1ccc(-n2nc3cc(C)c(NC(=O)c4ccc(C)cc4C)cc3n2)cc1Cl | ? | · | -24% | 29% | -16%
CCOc1ccccc1C(=O)NCC(=O)NC(C)c1ccc(-n2ccnc2)cc1 (stereo not drawn) | 17%[0.501 µM] | · | -2% | -12% | -19%
COc1ccc(NC(=O)c2ccc(OCC3CCCO3)cc2)cc1Cl (stereo not drawn) | -2% | · | 5% | 28% | 2%
Cc1cccc(NC(=O)c2cccc(S(=O)(=O)Nc3c(C)n(C)n(-c4ccccc4)c3=O)c2)c1 | · | · | · | -3% | -7%
COC(=O)c1ccc(CSc2nc(C)nc3sc(C)c(C)c23)o1 | ? | 25µM* | ? | 33% | -8%
Nc1nc(NC(=O)c2cccnc2)nn1-c1ccccc1 | 14µM* | 2% | 79µM* | 8% | 11µM*
Cc1ccc(N(CC(=O)NCc2ccco2)C(=O)CCC(=O)Nc2nccs2)c(C)c1 | 71µM* | 18% | -10% | -15% | -14%
CS(=O)(=O)c1cccc(C(=O)Nc2nnc(C3=COCCO3)o2)c1 | -10%[0.501 µM] | · | 18µM* | 75% | 3.2µM*
O=C(/C=C/Nc1ccc(F)cc1)c1cccs1 | · | · | · | 34% | 0%
Cc1ccc(-c2nn(-c3cc(N4CCNCC4)ccc3[N+](=O)[O-])c(=O)c3ccccc23)cc1 | 32µM* | -26% | -37% | ? | ?
CCn1cc(CCC(=O)NCc2ccc(C)cc2)c2ccccc21 | ? | · | -16% | 8% | -25%
CCOC(=O)CSc1nc(-c2ccncc2)ccc1C#N | 8%[59 µM] | 15% | -4% | -4% | -5%[11.4 µM]
CC(=O)CCc1ccc(OCCCCn2cncn2)cc1 | ? | -6% | -8% | 70% | -7%
COc1ccc(C(=O)NC(=S)N(C)C2CCCCC2)cc1 | 79µM* | 1% | -37% | 41% | -11%
OCCNc1nc(Nc2ccccc2Cl)nc(N2CCCC2)n1 | · | · | · | -8% | -24%
O=C(NNC(=S)NC(=O)c1ccc(Br)cc1)c1cccc([N+](=O)[O-])c1 | 35µM* | -6% | 7% | 20% | -25%
COc1cc(N=Nc2ccccc2C(=O)O)ccc1O | 50µM* | -25% | -34% | 14% | -7%
CCOC(=O)c1sc2nc(CSc3ccccc3Cl)[nH]c(=O)c2c1C | -30% | 6% | · | 17% | -24%
COc1ccccc1Nc1cc(C(=O)NCc2cccs2)c2ccccc2n1 | 1%[59 µM] | · | · | 48% | 16%
O=C(Cn1cc(COc2ccccc2[N+](=O)[O-])nn1)c1ccc(O)cc1 | · | · | · | 25% | ?
Cc1cc(OC(=O)CNC(=O)OC(C)(C)C)c2c(C)cc(=O)oc2c1 | -4%[59 µM] | 9% | 11% | 11% | -16%
COc1cccc(NC(=O)CSc2nc3scc(C)c3c(=O)[nH]2)c1 | -9% | 6% | -1% | 13% | -5%
SMILES | G9a inh | Sfp PPTase inh | BAZ2B block | HP1b chromo inh | JMJD2A Tudor
CCOc1ccccc1OCCCC(=O)OCC(=O)Nc1cccc(Cl)c1 | 18%[59 µM] | 22% | -2% | 65% | 7%
O=C1NC[C@H](CC2CCCCC2)N(CC2CCCCC2)C1=O | 9%[12.7 µM] | · | -24% | 54% | -23%
O=C(N/N=C/c1cc(Br)ccc1O)C(c1ccncc1)N1CCOCC1 (stereo not drawn) | 14% | 2% | 50µM* | 16% | 79µM*
CCCCn1c(N)c(N(CCC(C)C)C(=O)COC(=O)c2ccccc2)c(=O)[nH]c1=O | -3% | 2% | -3% | 34% | 8%
CCn1nc(C(=O)OCC(=O)NCC(C)C)c2ccccc2c1=O | -6% | 15% | -12% | 15% | -12%
COc1ccc(/C=C2\SC(=S)N(CCC(=O)Nc3ccc(C(=O)O)cc3)C2=O)cc1 | 20%[0.501 µM] | -3% | 35µM* | 50µM* | -101%
CCOc1ccc(-c2nc(C#N)c(N3CCN(Cc4ccccc4)CC3)o2)cc1 | 10µM* | -7% | ? | ? | ?
C/C(=N\Nc1ncc(Cl)cc1Cl)c1ccc(N2CCOCC2)cc1 | 56µM* | 25µM* | 50µM* | 21% | -1%
CCc1nnc(NC(=O)/C=C/c2ccco2)s1 | 50µM* | -10% | 4% | 38% | -11%
CCN(Cc1ccccc1)S(=O)(=O)c1ccc(C(=O)N(CCCN(C)C)c2nc3cc(OC)ccc3s2)cc1 | 45µM* | · | ? | -11% | ?
COCCNC(=S)N1CCN(c2nc(-c3ccc(F)cc3)cs2)CC1 | 50µM* | -4% | ? | 1% | -35%
O=C(O)CC1(CC(=O)Nc2cc3ccccc3cn2)CCCCC1 | 89µM* | 12% | -29% | 31% | -5%
CCC(C)c1ccccc1NC(=O)c1[nH]c(C)c(C(C)=O)c1C (stereo not drawn) | 8% | -10% | -8% | -21% | -20%
CCOC(=O)c1ccc(N2C(=O)CC(NC3CCN(C(=O)c4ccc(F)cc4)CC3)C2=O)cc1 (stereo not drawn) | 45µM* | -8% | 8% | 36% | -1%
CC(=O)N(Cc1ccc(F)cc1)C1=C(NCc2ccccc2)C(=O)c2ccccc2C1=O | 13µM* | -3% | 45µM* | ? | 56µM*
C/C(=N\Nc1nc2ccccc2[nH]1)c1ccc(C)o1 | 3%[59 µM] | 14% | 45µM* | -25% | ?
COc1ccccc1-c1sc2cc3c(cc2c1C#CC1(O)CCCCC1)OCO3 | 4%[0.501 µM] | · | 79µM* | 62% | -25%
COc1ccc2c(c1)OC[C@H]1[C@H]2N2C(=O)CN(Cc3ccc(Cl)cc3)C(=O)[C@@]2(C)[C@H]1c1ccccc1 | 10%[0.501 µM] | · | -10% | 41% | -27%

From PubChem BioAssay
